The record followed here is PubChem BioAssay.

Calls of active or inactive are those of the source. Unless noted, how the calls were made is not given here.

A short description of experiment [1]: circadian clock period modulators, cell-based, LOPAC library, luminescence reporter (AID 2774).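 Further: values are relative to mean of DMSO wells on each plate.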 The settings on record: circadian reporter cells, at 7 µM, actives lie on both sides.
For experiment [2], the system named is Hepatitis C virus NS3 helicase. Description: HCV NS3 helicase inhibitors, primary screen, biochemical, fluorescence polarization, LOPAC1280 library (AID 687035; in the data active means inhibition above about 37%). The settings on record: Purified HCV NS3 helicase, Cy5-dT15 ssDNA binding fluorescence polarization; stronger effect = higher value; concentration not given here. (In general: Fluorescence polarisation rises when a labelled molecule tumbles more slowly, as on binding a larger partner.)

Experiment [3] in a line: Cy5 fluorescence quenching or enhancement artefacts, artefact control for HCV NS3 helicase inhibitor project, biochemical, LOPAC1280 (AID 687037). As to conditions: Cy5-DNA-NS3h complex fluorescence interference counterscreen.
Experiment [4] is described as follows: sensitizers of A549 cells to miR-34 induction, primary screen, imaging, A549 dox-inducible miR-34, nuclei and caspase counts (AID 1347080;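 active means compounds whose cell count with miR-34 switched on is under 0.7 times the count with it off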). As to conditions: A549 miR-34 inducible, Hoechst nuclei count, 48 h.
Experiment [5] in a line: phospholipid biosynthesis inhibitors in animal cells, primary screen, cell-based, LOPAC library, screen 4 (AID 1347384). As to conditions: phospholipid biosynthesis inhibition screen, at 10 µM.
Experiment [6] can be described thus: viability rescue of complex I mutant cybrids, primary screen, cell-based, galactose medium, ATP luminescence (AID 1645843;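 active means z-score of at least 1.8 in each of two replicates, scored against plate mean and spread of sample wells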;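 further: positive z means more ATP and so rescue of galactose-driven cybrid death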). As to conditions: complex I mutant cybrid cells, 72 h, stronger effect = higher value.
Setting [7] is: stronger effect = lower value, cell number ratio, induced over uninduced.
The mark [8] stands for this setting: measured here: relative caspase fold change +Dox/-Dox.
[9] abbreviates: measured here: total cells with miR-34 induction, stronger effect = lower value.
Setting [10] is: measured here: total cells without miR-34 induction.

The inhibition is the relative decrease from the control value, in per cent. Take `CCCN(CCc1ccccc1)C1CCc2c(O)cccc2C1` (stereo unspecified): in experiment [1], the period change was 0.095 h (inactive). In addition, in experiment [2], the inhibition was -4% (inactive). Besides, in experiment [3], the fluorescence ratio (interference) was 1 (inactive). Moreover, the figures for the fold change in experiment [4] (setting [7]) and in experiment [4] (setting [8]) were 0.964 (inactive) and 1.22, respectively. Moreover, the cell count worked out at 5860 in experiment [4] (setting [9]) and 6070 in experiment [4] (setting [10]). Moreover, the result in experiment [5] was inactive. Besides, in experiment [6], the z-score is -1.21 (inactive).
Regarding `Nc1c(S(=O)(=O)O)cc(Nc2ccc(Nc3nc(Cl)nc(Nc4ccc(S(=O)(=O)O)cc4)n3)c(S(=O)(=O)O)c2)c2c1C(=O)c1ccccc1C2=O`, in experiment [1], the period change is 0.105 h (inactive). Further, the inhibition in experiment [2] was 86% (active). Also, in experiment [3], the fluorescence ratio (interference) is 0.7 (active). The figures for the fold change in experiment [4] (setting [7]) and in experiment [4] (setting [8]) were 1.07 (inactive) and 0.889, respectively. The cell count in experiment [4] (setting [9]) worked out at 9580; in experiment [4] (setting [10]), 8990. The outcome in experiment [5] was inactive. In addition, in experiment [6], the z-score is 4.81 (active).
Turning to `CC(=O)N[C@H](C(=O)O)C(C)(C)SN=O`, the period change in experiment [1] was 0.185 h (inactive). In experiment [2], the inhibition is -4% (inactive). Also, the fluorescence ratio (interference) in experiment [3] is 1 (inactive). The fold change in experiment [4] (setting [7]) is 1.07 (inactive); in experiment [4] (setting [8]), 1.19. Besides, the cell count worked out at 11100 in experiment [4] (setting [9]) and 10400 in experiment [4] (setting [10]). Moreover, the call in experiment [5] was inactive. Also, the z-score in experiment [6] is -0.22 (inactive).
For `O=Nc1ccc2oc(=O)ccc2c1`, the period change in experiment [1] is -0.05 h (inactive). In addition, the inhibition in experiment [2] was -2% (inactive). In experiment [3], the fluorescence ratio (interference) is 1 (inactive). The fold change is 1.06 (inactive) in experiment [4] (setting [7]) and 0.992 in experiment [4] (setting [8]). For the same compound, the values for the cell count in experiment [4] (setting [9]) and in experiment [4] (setting [10]) were 10200 and 9600, respectively. The compound was classed as inactive in experiment [5]. The z-score in experiment [6] is -1.25 (inactive).
With `Nc1cc(Cl)c(NC2=NCCN2)c(Cl)c1`, the period change in experiment [1] was 0.07 h (inactive). Moreover, in experiment [2], the inhibition is -4% (inactive). Also, the fluorescence ratio (interference) in experiment [3] was 0.9 (inactive). For the same compound, the figures for the fold change in experiment [4] (setting [7]) and in experiment [4] (setting [8]) were 1.02 (inactive) and 1.68, respectively. Also, the cell count came to 11100 in experiment [4] (setting [9]) and 10900 in experiment [4] (setting [10]). Besides, the compound was classed as inactive in experiment [5]. In experiment [6], the z-score is 0.705 (inactive).
As for `COc1cc2c(CCNC(C)=O)c[nH]c2cc1O`, the period change in experiment [1] is -0.175 h (inactive). Also, the inhibition in experiment [2] is -2% (inactive). In experiment [3], the fluorescence ratio (interference) was 1 (inactive). The fold change was 0.921 (inactive) in experiment [4] (setting [7]) and 1.6 in experiment [4] (setting [8]). The results for the cell count in experiment [4] (setting [9]) and in experiment [4] (setting [10]) were 10100 and 11000, respectively. Also, the result in experiment [5] was inactive. The z-score in experiment [6] is -0.44 (inactive).
As for `[N-]=[N+]=Nc1ccc(C(=O)CSC[C@H](NC(=O)CC[C@H](N)C(=O)O)C(=O)NCC(=O)O)cc1`, the period change in experiment [1] was 0 h (inactive). Besides, in experiment [2], the inhibition is -5% (inactive). The fluorescence ratio (interference) in experiment [3] was 0.9 (inactive). The fold change in experiment [4] (setting [7]) is 0.923 (inactive); in experiment [4] (setting [8]) it was 1.4. The cell count in experiment [4] (setting [9]) amounted to 5390; in experiment [4] (setting [10]) it was 5840. Moreover, the outcome in experiment [5] was inactive. Further, the z-score in experiment [6] is -1.12 (inactive).
Consider `CC(=O)C(C)=O`, for which the period change in experiment [1] was -0.125 h (inactive). Besides, in experiment [2], the inhibition was -3% (inactive). In addition, the fluorescence ratio (interference) in experiment [3] is 1 (inactive). For the same compound, the fold change in experiment [4] (setting [7]) was 1.06 (inactive); in experiment [4] (setting [8]), 0.938. Further, the cell count came to 10100 in experiment [4] (setting [9]) and 9490 in experiment [4] (setting [10]). Further, the call in experiment [5] was inactive. In experiment [6], the z-score is 0.23 (inactive).
Turning to `CCCOC(=O)c1c(-c2ccccc2)nc(CC)c(C(=O)SCC)c1CCC`, the period change in experiment [1] is -0.02 h (inactive). In addition, the inhibition in experiment [2] was -3% (inactive). Also, the fluorescence ratio (interference) in experiment [3] was 1 (inactive). Moreover, the fold change in experiment [4] (setting [7]) is 1.01 (inactive); in experiment [4] (setting [8]) it was 0.935. The results for the cell count in experiment [4] (setting [9]) and in experiment [4] (setting [10]) were 9020 and 8910, respectively. Also, in experiment [5], the result was inactive. The z-score in experiment [6] was -1.19 (inactive).
For the compound `CCC(=O)N1CCN(C(=O)c2ccccc2)CC1`, the period change in experiment [1] was -0.115 h (inactive). Besides, the inhibition in experiment [2] is -1% (inactive). For the same compound, the fluorescence ratio (interference) in experiment [3] was 1.1 (inactive). The fold change in experiment [4] (setting [7]) was 0.906 (inactive); in experiment [4] (setting [8]) it was 1.03. Also, the values for the cell count in experiment [4] (setting [9]) and in experiment [4] (setting [10]) were 9050 and 9990, respectively. Moreover, the outcome in experiment [5] was inactive. In experiment [6], the z-score was 0.245 (inactive).
For the compound `N[C@@H](CCC(=O)N[C@H](CSN=O)C(=O)NCC(=O)O)C(=O)O`, the period change in experiment [1] was 0.1 h (inactive). The inhibition in experiment [2] is -3% (inactive). For the same compound, in experiment [3], the fluorescence ratio (interference) is 1 (inactive). Further, the fold change was 1.04 (inactive) in experiment [4] (setting [7]) and 1.18 in experiment [4] (setting [8]). Moreover, the figures for the cell count in experiment [4] (setting [9]) and in experiment [4] (setting [10]) were 10800 and 10400, respectively. Moreover, the compound was classed as inactive in experiment [5]. Also, in experiment [6], the z-score was 0.335 (inactive).
`COc1ccc2c(c1)c(CC(=O)O)c(C)n2C(=O)c1ccccc1`: the period change in experiment [1] is 0.15 h (inactive). Besides, in experiment [2], the inhibition was -2% (inactive). Further, the fluorescence ratio (interference) in experiment [3] is 1 (inactive). Moreover, the fold change in experiment [4] (setting [7]) is 1.07 (inactive); in experiment [4] (setting [8]), 1.77. Moreover, the cell count in experiment [4] (setting [9]) worked out at 9380; in experiment [4] (setting [10]) it was 8810. Also, in experiment [5], the compound was classed as inactive. Moreover, the z-score in experiment [6] was 1.18 (inactive).
`CC(C)C[C@H](NC(=O)C1OC1C(=O)O)C(=O)NCCCCN=C(N)N` (stereo partly specified): in experiment [1], the period change was -0.035 h (inactive). For the same compound, in experiment [2], the inhibition is 0% (inactive). Moreover, the fluorescence ratio (interference) in experiment [3] was 1 (inactive). In addition, the figures for the fold change in experiment [4] (setting [7]) and in experiment [4] (setting [8]) were 0.999 (inactive) and 1.62, respectively. Further, the cell count is 9550 in experiment [4] (setting [9]) and 9560 in experiment [4] (setting [10]). Besides, the compound was called inactive in experiment [5]. Besides, in experiment [6], the z-score was 0.15 (inactive).
`O=C(O)CC1CCCc2ccccc2C1O` (stereo unspecified): in experiment [1], the period change is 0.085 h (inactive). For the same compound, in experiment [2], the inhibition was -4% (inactive). The fluorescence ratio (interference) in experiment [3] was 1 (inactive). Also, the results for the fold change in experiment [4] (setting [7]) and in experiment [4] (setting [8]) were 1.02 (inactive) and 1.73, respectively. Moreover, the results for the cell count in experiment [4] (setting [9]) and in experiment [4] (setting [10]) were 10700 and 10500, respectively. In addition, in experiment [5], the call was inactive. In addition, the z-score in experiment [6] is 0.315 (inactive).
Regarding `NC1C=CC=C(C(=O)O)C1` (stereo unspecified), in experiment [1], the period change is 0.115 h (inactive). The inhibition in experiment [2] is 0% (inactive). In addition, in experiment [3], the fluorescence ratio (interference) was 1 (inactive). Besides, the values for the fold change in experiment [4] (setting [7]) and in experiment [4] (setting [8]) were 1.08 (inactive) and 2.16, respectively. Also, the cell count in experiment [4] (setting [9]) was determined as 9940; in experiment [4] (setting [10]), 9200. The outcome in experiment [5] was inactive. In addition, the z-score in experiment [6] is 0.355 (inactive).
As for `Cn1c(=O)c2[nH]c(-c3ccc(S(=O)(=O)O)cc3)nc2n(C)c1=O`, the period change in experiment [1] is -0.005 h (inactive). Also, in experiment [2], the inhibition is 0% (inactive). Moreover, in experiment [3], the fluorescence ratio (interference) is 1 (inactive). The fold change in experiment [4] (setting [7]) was 1.01 (inactive); in experiment [4] (setting [8]) it was 2.24. The cell count is 10100 in experiment [4] (setting [9]) and 10000 in experiment [4] (setting [10]). The call in experiment [5] was inactive. The z-score in experiment [6] is -0.23 (inactive).
With `Nc1nc(Cl)nc2c1ncn2[C@@H]1O[C@H](CO)[C@H](O)C1O` (stereo partly specified), the period change in experiment [1] was -0.125 h (inactive). Also, the inhibition in experiment [2] is 0% (inactive). Moreover, in experiment [3], the fluorescence ratio (interference) is 1 (inactive). The fold change in experiment [4] (setting [7]) is 1.07 (inactive); in experiment [4] (setting [8]), 1.14. Moreover, the values for the cell count in experiment [4] (setting [9]) and in experiment [4] (setting [10]) were 1860 and 1750, respectively. Also, in experiment [5], the compound was called inactive. Moreover, the z-score in experiment [6] is -0.705 (inactive).
`CSc1nc(N)c2ncn([C@@H]3O[C@H](COP(=O)(O)OP(=O)(O)OP(=O)(O)O)[C@H](O)C3O)c2n1` (stereo partly specified): in experiment [1], the period change was -0.07 h (inactive). In addition, the inhibition in experiment [2] was 41% (active). Besides, in experiment [3], the fluorescence ratio (interference) was 1 (inactive). The fold change in experiment [4] (setting [7]) was 0.981 (inactive); in experiment [4] (setting [8]), 2.88. The values for the cell count in experiment [4] (setting [9]) and in experiment [4] (setting [10]) were 9690 and 9880, respectively. Besides, the outcome in experiment [5] was inactive. The z-score in experiment [6] is 1.04 (inactive).
On to `O=C(O)Cc1ccc(O)c(O)c1`, for which, in experiment [1], the period change is -0.08 h (inactive). For the same compound, the inhibition in experiment [2] was -1% (inactive). Further, in experiment [3], the fluorescence ratio (interference) was 1 (inactive). Also, the fold change was 0.965 (inactive) in experiment [4] (setting [7]) and 1.22 in experiment [4] (setting [8]). In addition, the cell count in experiment [4] (setting [9]) worked out at 9890; in experiment [4] (setting [10]), 10200. For the same compound, the result in experiment [5] was inactive. Also, in experiment [6], the z-score is -0.87 (inactive).
